Of roughly 7,900 targets only a part is listed; those with a hit were picked by preference. About 0.6% of all pairs of compound and target were hits.
Experiments:
Experiment in all cases: log2 fold change, soluble protein after heating vs DMSO (PISA); higher = thermal stabilisation; K562 cells, 10 uM, 30 min; active = over 0.2 and 3.5 SD of the protein, either way, in both replicates (recomputed)
[1] = compound: C/C(=N\NC(=O)C1=CC(=CC=C1)S(=O)(=O)N2CCOCC2)/C3=C(C=CC(=C3)Cl)O
Outline: (§1)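 Quantification of soluble protein used TMTpro 16plex LC-MS/MS, with channel sums equalised. Samples were the supernatant after 21,000xg for 90 min of pooled aliquots from K562 cells (2×10^6 cells/mL) treated with 10 μM compound for 30 min, heated for 3 min over 48°C-58°C, and extracted in PBS with 0.5% NP-40 at 4°C. Values, from duplicates, describe thermal stability against control samples on a log2 fold-change scale.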

[2] = compound: C1=CC2=C(C=CC(=C2)/C=C\3/C(=O)NC(=NCC4=CC=CS4)S3)N=C1
Outline: as §1

[3] = compound: C1=CC2=NC=CN=C2C=C1/C=C/3\C(=O)NC(=O)S3
Outline: as §1

[4] = compound: C1=CC=C(C=C1)C2=NC(=C(N2)C3=CC=NC=C3)C4=CC(=C(C=C4)Cl)O
Outline: as §1

[5] = compound: C1=CC=C2C(=C1)C3=NNC4=CC=CC(=C43)C2=O
Outline: as §1

[6] = compound: C1COCCN1CCN2C3=CC=CC=C3N=C2NC(=O)C4=CC(=CC=C4)[N+](=O)[O-] [IRAK-1-4 Inhibitor I]
Outline: as §1

[7] = compound: C=CC(=O)N1CCC[C@@H](n2nc(-c3ccc(Oc4ccccc4)cc3)c3c(N)ncnc32)C1 [ibrutinib]
Outline: as §1

[8] = compound: CC(=O)c1cnc2ccc(-c3cc(Cl)c(O)c(Cl)c3)nc2c1N[C@H]1CC[C@H](CN(C)C)CC1
Outline: as §1

[9] = compound: CC(C)(C)Cn1c(N)nc2ccc(-c3[nH]c(C(C)(C)C)nc3-c3ccc(F)cc3)nc21 [ralimetinib]
Outline: as §1

[10] = compound: CC(C)C[C@@H](C=O)NC(=O)[C@H](CC(C)C)NC(=O)[C@H](CC(C)C)NC(=O)OCc1ccccc1
Outline: as §1

[11] = compound: CC(C)N(C[C@H]1O[C@@H](n2cnc3c(N)ncnc32)[C@H](O)[C@@H]1O)[C@H]1C[C@@H](CCc2nc3cc(C(C)(C)C)ccc3[nH]2)C1 [pinometostat]
Outline: as §1

[12] = compound: CC1=C(C(CC(=O)N1)C2=CC=C(C=C2)C(F)(F)F)C(=O)NC3=C(C=C4C(=C3)C=NN4)F
Outline: as §1

[13] = compound: C#Cc1cccc(Nc2ncnc3cc(OCCOC)c(OCCOC)cc23)c1 [erlotinib]
Outline: as §1

[14] = compound: C1=CC(=C(C=C1Cl)C2=NC3=NC=CN=C3C(=N2)NC4=CC=NC=C4)F
Outline: as §1

[15] = compound: C1=CC(=CC=C1C2=NC3=C(N2)C=C(C=C3)C(=O)N)OC4=CC=C(C=C4)Cl
Outline: as §1

[16] = compound: C1CCN(C1)C(=O)NC2=CC=CC(=C2)NC3=NC=C(C(=N3)NCCC4=CN=CN4)Br
Outline: as §1

[17] = compound: C1CN(CCC1(CC2=CC=C(C=C2)Cl)N)C3=NC=NC4=C3C=CN4
Outline: as §1

[18] = compound: CC(C)(O)CC(=O)NCCn1ccc2ncnc(Nc3ccc(Oc4cccc(C(F)(F)F)c4)c(Cl)c3)c21
Outline: as §1

[19] = compound: CC(C)C1=C2N=C(C=C(N2N=C1)NCC3=CC=CC=C3)NCCCCCCN
Outline: as §1

[20] = compound: CC1=C(C2=C(C=C1)C(=O)C3=CC=CC=C3N2CCCN)C
Outline: as §1

Measured: log2 fold change

THAP9 (UniProt Q9H5L6)
active: [1] -0.733
inactive: [2] 0.163 | [3] -0.211 | [4] 0.123 | [5] -0.057 | [6] 0.07 | [7] 0.002 | [8] -0.105 | [9] 0.178 | [10] -0.025 | [11] -0.035 | [12] 0.027

TCOF1 isoform 3 (UniProt Q13428)
Sequence of UniProt Q13428 (Q13428 whole entry, looked up): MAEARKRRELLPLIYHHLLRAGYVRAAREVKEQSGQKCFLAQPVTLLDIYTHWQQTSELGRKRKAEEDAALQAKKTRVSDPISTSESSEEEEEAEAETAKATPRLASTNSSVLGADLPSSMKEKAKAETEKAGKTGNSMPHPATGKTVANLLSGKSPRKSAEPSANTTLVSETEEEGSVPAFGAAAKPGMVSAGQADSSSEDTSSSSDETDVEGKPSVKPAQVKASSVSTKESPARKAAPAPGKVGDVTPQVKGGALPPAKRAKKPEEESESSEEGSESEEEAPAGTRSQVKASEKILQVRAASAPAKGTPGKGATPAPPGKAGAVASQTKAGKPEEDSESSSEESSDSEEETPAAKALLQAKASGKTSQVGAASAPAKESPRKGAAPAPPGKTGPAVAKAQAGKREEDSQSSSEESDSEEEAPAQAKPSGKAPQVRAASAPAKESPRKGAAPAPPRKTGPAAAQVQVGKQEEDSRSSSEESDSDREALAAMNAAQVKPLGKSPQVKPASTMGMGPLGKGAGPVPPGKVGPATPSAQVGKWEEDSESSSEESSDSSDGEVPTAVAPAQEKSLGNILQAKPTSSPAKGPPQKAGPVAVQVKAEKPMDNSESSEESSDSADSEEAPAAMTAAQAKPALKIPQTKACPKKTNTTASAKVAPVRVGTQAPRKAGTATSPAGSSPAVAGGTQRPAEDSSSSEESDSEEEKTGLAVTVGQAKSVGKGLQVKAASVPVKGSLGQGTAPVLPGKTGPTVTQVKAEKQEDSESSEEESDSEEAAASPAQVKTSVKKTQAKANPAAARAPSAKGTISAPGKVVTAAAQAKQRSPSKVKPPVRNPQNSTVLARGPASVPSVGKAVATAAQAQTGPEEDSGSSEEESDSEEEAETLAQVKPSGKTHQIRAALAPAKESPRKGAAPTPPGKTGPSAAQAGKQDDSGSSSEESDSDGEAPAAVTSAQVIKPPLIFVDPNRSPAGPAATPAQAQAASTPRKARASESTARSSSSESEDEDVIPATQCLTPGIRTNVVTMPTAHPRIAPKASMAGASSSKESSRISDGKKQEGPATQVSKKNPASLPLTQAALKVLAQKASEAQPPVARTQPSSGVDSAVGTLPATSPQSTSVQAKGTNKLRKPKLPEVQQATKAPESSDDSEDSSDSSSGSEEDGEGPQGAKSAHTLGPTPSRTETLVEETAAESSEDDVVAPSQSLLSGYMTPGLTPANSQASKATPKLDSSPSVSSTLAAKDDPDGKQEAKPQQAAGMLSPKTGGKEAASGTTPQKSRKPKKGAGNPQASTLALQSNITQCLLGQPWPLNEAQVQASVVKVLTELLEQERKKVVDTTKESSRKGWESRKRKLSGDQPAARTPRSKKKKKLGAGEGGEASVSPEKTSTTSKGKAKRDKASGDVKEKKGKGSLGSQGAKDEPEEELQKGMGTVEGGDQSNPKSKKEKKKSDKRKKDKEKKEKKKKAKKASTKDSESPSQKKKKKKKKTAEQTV
inactive: [13] 0.062 | [14] -0.193 | [15] -0.172 | [4] -0.056 | [16] 0.101 | [17] 0.012 | [9] 0.522 | [18] -0.095 | [19] -0.01 | [10] 0.176 | [20] -0.642

TDP1 (UniProt Q9NUW8)
inactive: [13] 0.141 | [19] 0.156

TK1 (UniProt K7ERV3)
inactive: [1] 0.063 | [14] -0.011 | [2] 0.028 | [3] -0.006 | [4] -0.069 | [5] 0.037 | [16] -0.015 | [17] 0.061 | [7] -0.033 | [8] -0.071 | [9] -0.025 | [18] -0.122 | [10] 0.078 | [12] 0.004 | [20] -0.037

SMARCB1 (UniProt Q12824)
inactive: [16] 0.038 | [17] 0.025 | [6] -0.082 | [11] 0.179 | [20] -0.031

SLC39A1 (UniProt Q9NY26)
inactive: [13] 0.123 | [15] 0.053
active: [19] -1.06

TBC1D2 (UniProt Q9BYX2)
Sequence of UniProt Q9BYX2 (Q9BYX2 whole entry, looked up): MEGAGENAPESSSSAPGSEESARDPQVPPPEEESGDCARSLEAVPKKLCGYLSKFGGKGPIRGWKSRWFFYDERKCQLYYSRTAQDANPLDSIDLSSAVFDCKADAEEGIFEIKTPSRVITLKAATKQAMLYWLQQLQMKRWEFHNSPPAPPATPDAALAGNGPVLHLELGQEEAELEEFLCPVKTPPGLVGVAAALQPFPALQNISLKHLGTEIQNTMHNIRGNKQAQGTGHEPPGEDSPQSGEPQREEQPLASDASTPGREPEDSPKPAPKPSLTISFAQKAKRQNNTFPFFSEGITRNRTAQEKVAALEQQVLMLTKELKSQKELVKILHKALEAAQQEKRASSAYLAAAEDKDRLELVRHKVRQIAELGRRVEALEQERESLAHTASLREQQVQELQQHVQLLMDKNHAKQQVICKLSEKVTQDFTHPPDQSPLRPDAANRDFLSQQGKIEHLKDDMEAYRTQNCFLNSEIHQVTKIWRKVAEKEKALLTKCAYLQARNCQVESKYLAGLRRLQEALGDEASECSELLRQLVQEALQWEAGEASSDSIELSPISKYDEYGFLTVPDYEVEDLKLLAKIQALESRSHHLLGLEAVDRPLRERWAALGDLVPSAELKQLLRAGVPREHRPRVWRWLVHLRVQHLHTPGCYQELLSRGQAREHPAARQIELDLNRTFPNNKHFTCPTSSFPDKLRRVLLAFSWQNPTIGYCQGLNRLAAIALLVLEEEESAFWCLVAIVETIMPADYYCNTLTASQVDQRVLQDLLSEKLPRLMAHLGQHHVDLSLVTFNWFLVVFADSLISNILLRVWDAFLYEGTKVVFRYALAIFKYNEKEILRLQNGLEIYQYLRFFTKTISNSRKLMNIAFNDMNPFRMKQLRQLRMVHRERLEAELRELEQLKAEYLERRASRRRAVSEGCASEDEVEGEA
inactive: [1] 0 | [14] -0.042 | [2] 0.063 | [5] -0.006 | [8] -0.208 | [18] 0.007

SRCAP (UniProt Q6ZRS2)
inactive: [13] 0.039 | [15] 0.031 | [3] 0.117 | [4] -0.191 | [16] 0.059 | [17] -0.254 | [7] 0 | [9] 0.036 | [19] 0.046 | [10] 0.12 | [11] 0.037 | [12] 0.078 | [20] 0.103
active: [6] -0.42

SYNE2 isoform 2 (UniProt Q8WXH0)
inactive: [13] 0.405 | [15] -0.301 | [2] 0.084 | [3] -0.027 | [4] -0.007 | [5] 0.001 | [16] -0.045 | [17] 0.029 | [6] 0.046 | [7] -0.037 | [8] 0.059 | [9] 0.01 | [19] 0.078 | [10] 0.059 | [11] -0.024 | [12] 0 | [20] 0.044
active: [1] -0.672

SLC8B1 (UniProt Q6J4K2)
Sequence of UniProt Q6J4K2 (Q6J4K2 whole entry, looked up): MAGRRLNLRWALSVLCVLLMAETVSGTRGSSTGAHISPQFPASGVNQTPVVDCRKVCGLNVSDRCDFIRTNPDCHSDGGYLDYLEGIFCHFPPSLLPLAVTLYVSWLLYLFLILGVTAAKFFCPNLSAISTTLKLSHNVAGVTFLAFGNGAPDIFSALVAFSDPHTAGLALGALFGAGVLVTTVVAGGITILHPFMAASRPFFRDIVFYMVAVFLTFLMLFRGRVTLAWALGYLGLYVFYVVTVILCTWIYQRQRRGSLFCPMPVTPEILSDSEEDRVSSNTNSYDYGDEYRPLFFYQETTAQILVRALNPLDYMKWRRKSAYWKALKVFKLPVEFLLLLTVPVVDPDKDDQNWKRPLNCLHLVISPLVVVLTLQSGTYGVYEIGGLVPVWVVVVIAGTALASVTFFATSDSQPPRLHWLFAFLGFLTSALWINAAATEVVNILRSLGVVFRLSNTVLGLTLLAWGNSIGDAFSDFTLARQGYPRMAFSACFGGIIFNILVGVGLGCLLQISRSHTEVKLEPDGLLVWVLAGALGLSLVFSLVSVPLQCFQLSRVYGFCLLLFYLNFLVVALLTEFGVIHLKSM
inactive: [13] 0.111 | [1] 0.089 | [15] 0.003 | [2] -0.039 | [3] 0.095 | [4] 0.016 | [5] 0.032 | [6] 0.096 | [7] -0.091 | [8] 0.112 | [9] -0.093 | [19] -0.378 | [10] 0.048 | [11] 0.019

SREBF1 isoform 4 (UniProt P36956)
inactive: [13] 0.034 | [14] 0.045 | [15] 0.001 | [3] 0.068 | [6] 0.008 | [7] 0.025 | [18] -0.404 | [19] -0.077 | [11] -0.088

TBP (UniProt P20226)
inactive: [1] -0.016 | [14] 0.027 | [2] 0.073 | [3] 0.041 | [4] 0.012 | [5] -0.058 | [16] 0.018 | [17] 0.157 | [6] 0.018 | [7] -0.029 | [8] 0.091 | [9] -0.016 | [18] 0.036 | [10] -0.002 | [11] -0.019 | [12] -0.046
active: [20] 0.528

SPIN4 (UniProt Q56A73)
inactive: [13] -0.125 | [15] 0.116 | [6] 0.07 | [19] -0.079 | [11] 0.051

STK17B (UniProt O94768)
inactive: [13] 0.128 | [15] 0.072 | [3] -0.169 | [6] -0.12 | [7] -0.235 | [19] -0.262 | [11] 0.033

TC2N (UniProt Q8N9U0)
Sequence of UniProt Q8N9U0 (Q8N9U0 whole entry, looked up): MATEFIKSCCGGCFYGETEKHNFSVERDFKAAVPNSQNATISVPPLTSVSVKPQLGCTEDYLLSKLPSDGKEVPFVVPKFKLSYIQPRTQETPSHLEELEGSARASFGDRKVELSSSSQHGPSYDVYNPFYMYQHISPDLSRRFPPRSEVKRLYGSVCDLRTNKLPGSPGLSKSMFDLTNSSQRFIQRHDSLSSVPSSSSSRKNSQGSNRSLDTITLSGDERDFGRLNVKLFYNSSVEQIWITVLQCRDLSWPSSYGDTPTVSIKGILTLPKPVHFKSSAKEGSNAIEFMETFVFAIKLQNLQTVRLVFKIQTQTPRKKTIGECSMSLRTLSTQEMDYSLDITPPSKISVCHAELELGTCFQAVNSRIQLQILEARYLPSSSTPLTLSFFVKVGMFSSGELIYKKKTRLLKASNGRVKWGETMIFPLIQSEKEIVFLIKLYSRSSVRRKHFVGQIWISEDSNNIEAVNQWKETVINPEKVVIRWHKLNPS
inactive: [1] 0.038 | [2] 0.362 | [4] -0.021 | [5] 0.054 | [16] 0.042 | [17] -0.004 | [8] -0.486 | [9] -0.036 | [10] 0.028 | [12] -0.364 | [20] 0.014

SLC46A1 (UniProt Q96NT5)
Sequence of UniProt Q96NT5 (Q96NT5 whole entry, looked up): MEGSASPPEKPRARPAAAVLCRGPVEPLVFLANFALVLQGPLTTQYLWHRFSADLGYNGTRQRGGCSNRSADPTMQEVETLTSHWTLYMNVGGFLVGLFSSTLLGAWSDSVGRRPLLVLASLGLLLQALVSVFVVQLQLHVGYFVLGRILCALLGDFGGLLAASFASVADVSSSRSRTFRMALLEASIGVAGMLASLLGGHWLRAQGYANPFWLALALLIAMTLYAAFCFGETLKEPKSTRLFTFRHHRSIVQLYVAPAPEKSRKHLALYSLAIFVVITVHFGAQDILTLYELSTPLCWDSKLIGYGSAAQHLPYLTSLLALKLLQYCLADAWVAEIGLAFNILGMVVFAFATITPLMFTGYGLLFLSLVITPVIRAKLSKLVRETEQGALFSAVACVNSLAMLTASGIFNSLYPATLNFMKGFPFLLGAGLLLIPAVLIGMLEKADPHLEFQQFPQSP
inactive: [13] 0.094 | [1] -0.017 | [15] -0.054 | [2] -0.042 | [5] 0 | [16] -0.193 | [17] 0.091 | [8] -0.008 | [19] -0.04 | [20] -0.049

SNRK (UniProt Q9NRH2)
inactive: [6] -0.126 | [11] -0.087

TM7SF2 (UniProt O76062)
inactive: [13] -0.012 | [15] -0.05 | [4] -0.151 | [9] -0.106 | [19] -0.124 | [10] -0.01 | [12] -0.134

TENT5C (UniProt Q5VWP2)
inactive: [13] -0.117 | [15] 0.087 | [3] 0.023 | [4] -0.104 | [16] -0.025 | [17] -0.017 | [6] 0.136 | [7] 0.008 | [9] -0.119 | [19] 0.18 | [10] 0.03 | [11] -0.028 | [12] -0.018 | [20] -0.014

TCOF1 isoform 6 (UniProt Q13428)
inactive: [13] -0.234 | [15] 0.074 | [3] -0.045 | [4] 0.186 | [16] 0.002 | [17] 0.02 | [6] 0.041 | [7] 0.12 | [9] 0.225 | [19] 0.092 | [10] -0.127 | [11] -0.121 | [12] 0 | [20] -0.155

SLC39A11 (UniProt Q8N1S5)
Sequence of UniProt Q8N1S5 (Q8N1S5 whole entry, looked up): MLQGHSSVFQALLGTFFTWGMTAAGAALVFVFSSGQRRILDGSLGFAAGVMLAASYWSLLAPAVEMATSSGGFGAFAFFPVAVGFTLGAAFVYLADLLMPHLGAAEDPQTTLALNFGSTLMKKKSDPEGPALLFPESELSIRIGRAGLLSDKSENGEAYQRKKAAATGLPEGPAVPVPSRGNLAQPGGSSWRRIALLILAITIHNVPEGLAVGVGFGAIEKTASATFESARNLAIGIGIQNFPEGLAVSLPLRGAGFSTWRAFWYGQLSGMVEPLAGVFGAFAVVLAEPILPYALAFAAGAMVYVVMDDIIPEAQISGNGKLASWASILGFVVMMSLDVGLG
inactive: [13] -0.042 | [1] -0.009 | [15] 0.05 | [2] 0.043 | [3] 0.009 | [4] 0.07 | [5] 0.053 | [16] -0.144 | [17] 0.019 | [6] 0.092 | [7] 0.066 | [8] 0.051 | [9] 0.012 | [19] -0.117 | [10] -0.051 | [11] -0.085 | [12] -0.024 | [20] 0.07

SPAG9 isoform 4 (UniProt O60271)
inactive: [13] 0.019 | [1] 0.048 | [15] -0.087 | [2] -0.103 | [3] -0.065 | [4] 0.272 | [5] 0.04 | [16] 0.03 | [17] 0.119 | [6] -0.027 | [7] 0.349 | [8] 0.14 | [9] 0.191 | [19] -0.202 | [10] 0.049 | [11] 0.061 | [12] -0.003 | [20] -0.243

SOX5 (UniProt P35711)
Sequence of UniProt P35711 (P35711 whole entry, looked up): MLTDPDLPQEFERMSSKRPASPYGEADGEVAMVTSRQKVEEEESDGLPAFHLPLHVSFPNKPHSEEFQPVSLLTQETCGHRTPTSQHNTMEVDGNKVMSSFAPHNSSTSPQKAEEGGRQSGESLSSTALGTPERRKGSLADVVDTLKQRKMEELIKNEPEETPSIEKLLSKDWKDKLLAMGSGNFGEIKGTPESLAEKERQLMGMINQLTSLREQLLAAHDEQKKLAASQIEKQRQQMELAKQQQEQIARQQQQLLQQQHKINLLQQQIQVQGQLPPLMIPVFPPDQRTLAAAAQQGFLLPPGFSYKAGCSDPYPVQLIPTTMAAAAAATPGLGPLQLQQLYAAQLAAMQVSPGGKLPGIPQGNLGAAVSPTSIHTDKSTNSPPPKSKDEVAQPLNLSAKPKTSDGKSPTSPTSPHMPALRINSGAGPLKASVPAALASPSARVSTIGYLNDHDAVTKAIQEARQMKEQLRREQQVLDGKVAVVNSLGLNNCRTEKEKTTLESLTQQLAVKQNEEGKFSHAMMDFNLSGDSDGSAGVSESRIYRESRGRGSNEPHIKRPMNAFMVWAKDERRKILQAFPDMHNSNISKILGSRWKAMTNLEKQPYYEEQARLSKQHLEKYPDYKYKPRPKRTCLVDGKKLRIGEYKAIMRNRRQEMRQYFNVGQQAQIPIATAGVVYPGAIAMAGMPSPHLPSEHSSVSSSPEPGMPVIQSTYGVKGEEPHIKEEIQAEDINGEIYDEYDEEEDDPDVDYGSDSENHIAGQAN
inactive: [13] 0.009 | [1] 0.006 | [15] 0.125 | [2] 0.047 | [3] 0.018 | [4] -0.049 | [5] 0.012 | [16] -0.069 | [17] 0.095 | [6] 0.067 | [7] 0.115 | [8] -0.028 | [9] 0.037 | [19] -0.086 | [10] 0.368 | [11] -0.088 | [12] -0.051 | [20] -0.081
